Laboratory results as given in PubChem BioAssay AID1159580 (chemical genetic matrix, 2015).
Screen size: about 5,500 compounds; about 2,000 (36%) were called active. Roughly 18% stayed inconclusive and do not appear here. Cut-off read from the data, not from the text of the source: active = normalized growth mostly below about 0.91 (no sharp cut-off); inconclusive = no clear call, values can overlap the other calls; inactive = mostly above about 0.92. Some of the results follow.

Test: chemical genetic growth profiling, strain panel (AID 1159580);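 note: tested at 20 µM; growth read once vehicle control cultures reached saturation at 30 °C; 1 = growth at the plate median or of vehicle wells; lower values mean less growth of the strain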
Conditions: S. cerevisiae deletion strains, growth OD

Measured: normalized growth

COC(=O)[C@]1(C)CCC[C@]2(C)c3ccc(C(C)C)cc3C(=O)CC12 (stereo partly drawn)
inactive: locus YAL013W, strain DEP1, hits give low values 0.981 | locus YAL021C, strain ccr4, hits give low values 0.992 | locus YAL026C, strain drs2, hits give low values 0.952 | locus YAL030W, strain snc1, hits give low values 0.974 | locus YBL061C, strain skt5, hits give low values 0.972 | locus YBR009C, strain hhf1, hits give low values 0.961 | locus YBR021W, strain FUR4, hits give low values 1.1 | locus YBR023C, strain chs3, hits give low values 0.973 | locus YBR229C, strain ROT2, hits give low values 0.986 | locus YBR231C, strain swc5, hits give low values 0.968 | locus YBR279W, strain paf1, hits give low values 0.971 | locus YCL011C, strain gbp2, hits give low values 0.961 | locus YCL016C, strain dcc1, hits give low values 0.979 | locus YCL029C, strain bik1, hits give low values 1.01 | locus YCL061C, strain MRC1, hits give low values 0.968 | locus YCL069W, strain vba3, hits give low values 0.956 | locus YCR088W, strain abp1, hits give low values 0.96 | locus YDL005C, strain med2, hits give low values 0.945 | locus YDL035C, strain GPR1, hits give low values 0.999 | locus YDL040C, strain nat1, hits give low values 0.96 | locus YDL074C, strain BRE1, hits give low values 0.863 | locus YDL101C, strain DUN1, hits give low values 0.969 | locus YDL134C, strain PPH21, hits give low values 0.974 | locus YDL185W, strain tfp1, hits give low values 1 | locus YDL192W, strain arf1, hits give low values 1.01 | locus YDR001C, strain nth1, hits give low values 0.957 | locus YDR069C, strain doa4, hits give low values 0.974 | locus YDR101C, strain arx1, hits give low values 1.01 | locus YDR137W, strain rgp1, hits give low values 0.866 | locus YDR150W, strain NUM1, hits give low values 0.975 | locus YDR159W, strain sac3, hits give low values 0.95 | locus YDR162C, strain NBP2, hits give low values 0.866 | locus YDR195W, strain ref2 0.97 | locus YDR297W, strain sur2, hits give low values 0.967 | locus YDR318W, strain mcm21, hits give low values 1.02 | locus YDR334W, strain swr1, hits give low values 0.948 | locus YDR335W, strain msn5, hits give low values 0.978 | locus YDR388W, hits give low values 1 | locus YDR502C, strain sam2, hits give low values 0.985 | locus YEL003W, strain gim4, hits give low values 0.977 | locus YEL037C, strain rad23, hits give low values 0.95 | locus YEL061C, strain CIN8 (second series), hits give low values 0.948 | locus YEL061C, strain CIN8, hits give low values 0.997 | locus YER015W, strain faa2, hits give low values 0.974 | locus YER016W, strain bim1, hits give low values 0.958 | locus YER110C, hits give low values 1.02 | locus YER111C, strain swi4, hits give low values 0.956 | locus YER155C, strain BEM2 (second series), hits give low values 0.956 | locus YER155C, strain BEM2, hits give low values 0.995 | locus YER167W, strain BCK2, hits give low values 0.997 | locus YFR010W, strain ubp6, hits give low values 0.977 | locus YGL078C, strain dbp3, hits give low values 0.988 | locus YGL086W, strain mad1, hits give low values 1.01 | locus YGL167C, strain pmr1, hits give low values 0.928 | locus YGL173C, strain kem1, hits give low values 0.97 | locus YGL227W, strain vid30, hits give low values 0.972 | locus YGL240W, strain doc1, hits give low values 0.973 | locus YGL248W, strain PDE1, hits give low values 0.971 | locus YGL253W, strain hxk2, hits give low values 0.978 | locus YGR078C, strain PAC10, hits give low values 0.957 | locus YGR135W, strain pre9, hits give low values 0.954 | locus YGR229C, strain SMI1, hits give low values 0.861 | locus YGR252W, strain gcn5, hits give low values 1.1 | locus YHR013C, strain ard1, hits give low values 0.959 | locus YHR027C, strain rpn1, hits give low values 0.971 | locus YHR030C, strain SLT2, hits give low values 1 | locus YHR079C, strain IRE1 (second series), hits give low values 0.999 | locus YHR094C, strain hxt1, hits give low values 0.995 | locus YHR129C, strain ARP1, hits give low values 0.994 | locus YHR142W, strain chs7, hits give low values 0.98 | locus YHR200W, strain rpn10, hits give low values 0.993 | locus YIL066C, strain RNR3, hits give low values 0.974 | locus YIL073C, strain SPO22, hits give low values 1.01 | locus YIL125W, strain kgd1, hits give low values 0.996 | locus YIR030C, strain dcg1, hits give low values 0.993 | locus YJL092W, strain hpr5, hits give low values 0.946 | locus YJL095W, strain BCK1 (second series), hits give low values 0.972 | locus YJL095W, strain BCK1, hits give low values 0.889 | locus YJL115W, strain asf1, hits give low values 0.962 | locus YJL129C, strain trk1, hits give low values 0.899 | locus YJL134W, strain LCB3, hits give low values 0.989 | locus YJL154C, strain vps35, hits give low values 0.967 | locus YJL164C, strain tpk1, hits give low values 0.957 | locus YJL166W, strain qcr8, hits give low values 0.968 | locus YJL168C, strain set2, hits give low values 0.998 | locus YJL187C, strain SWE1 (second series), hits give low values 0.98
active: locus YBR171W, strain sec66, hits give low values 0.869 | locus YDR392W, strain spt3, hits give low values 0.732
